# uPA generation: cell surface uPA generation inhibition; cell surface uPA generation assay, qHTS; AID 540303; hit rate 0.31% among 330,000; Potency, µM (series often up to 38.3 µM), inactives show top-dose activity change, negative = inhibition, most hits filed as inhibitors; active means well fitted inhibition curve with a large enough effect; inconclusive means small, poorly fitted or top-dose-only effect; inactive means no such curve, though single readings can be large or run the other way; tested in mouse RAW 264.7 cells; further: potency means the concentration at half of the fitted maximal effect; on the % scale 0 is the no-effect control and ±100 the full control effect; nearly all actives have a fitted effect of over 55% in size
# ClpP mod: qHTS Assay for Activators of ClpP. ATP-dependent Clp protease proteolytic subunit (Bacillus subtilis (strain 168)), P80244. purified B. subtilis ClpP, FRET peptide cleavage, 20 min. Potency, µM (titrated, usually from 57.5 µM), for the others: at the top dose activity change, negative = active. hit rate 1.9% among 340,000. AID 651965, 2013; active means well fitted falling curve with a large enough effect; inconclusive means small, poorly fitted or top-dose-only effect; inactive means no such curve, though single readings can be large or run the other way; further: potency means the concentration at half of the fitted maximal effect; the source files actives as falling curves though it sought activators and does not explain the sign; nearly all actives have a fitted effect of over 65% in size
#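 Purified B. subtilis ClpP, 10 microg/mL final in Tris/HCl pH8 with KCl, BSA, glycerol and Tween-20, cleaved an Abz/nitrotyrosine-quenched decapeptide. Fluorescence (ex 320, em 430) was read at 0 and 20 min at room temperature. Delta was normalized to 5.8 microM ADEP and DMSO/no-enzyme controls.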
# Sfp PPTase inh: blocks B. subtilis Sfp PPTase activity; Q9F4F7; Biochemical Sfp PPTase activity, qHTS; Potency, µM, for the others: largest response in the series, negative = inhibition, hits mostly inhibitors; hit rate 3.5% among 310,000; AID 1490;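 further: the enzyme is Sfp with the accession as filed and its product quenches rhodamine fluorescence; potency means the concentration at half of the fitted maximal effect; 0% = enzyme reaction without inhibitor and -100% = no enzyme wells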
#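 Step 1, compound plus 15 nM Sfp-PPTase, 15 min, room temperature. Step 2, add rhodamine-CoA (5 uM) and BHQ-2-YbbR (12.5 uM). Step 3, read 525/598 nm fluorescence at 0 and 30 min.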
# TCR activator: activates T cell receptor signaling | primary human leukocytes, anti-CD3, IL-2 HTRF, 48 h | Potency, µM (titrated, usually from 9.22 µM), without a hit: top-dose activation of IL-2 secretion, usual class: activators | 330,000 tested, under 10 active | AID 504894; further: % of control where 0% means no effect
#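 Compounds are tested in HTS on primary human leukocytes co-incubated with a-CD3 beads for 48 hr. IL-2 output is measured by time-resolved FRET.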
# Numbers without * were called inactive; u = inconclusive; x = no result shown; [ ] = dose if it differs, or a comment. Shown are actives, neighbours in structure and some others; about 4.2% of the full set was active somewhere. Unless noted, the call rests on the fitted dose curve; in most records, active means well fitted curve in the direction sought with a large enough effect; inconclusive means small, poorly fitted or top-dose-only effect, or another doubt; inactive means no such curve, though single readings can be large; an effect the other way counts as inactive or inconclusive.
SMILES,uPA generation,ClpP mod,Sfp PPTase inh,TCR activator
COc1cc2c(NC3CCN(C(C)C)CC3)nc(N3CCCN(C)CC3)nc2cc1OCCCN(C)C,x,4.8%,x,x
CCC(=O)Nc1cc2c(C)cc(=O)oc2cc1C,-3.9%,31.6µM*,17.2%,-7.3%
Cc1ccc(C)c(N2CCN(Cc3nnc(-c4ccc5c(c4)OCO5)o3)CC2)c1,x,-23.5%,x,x
COc1ccc(NC(=S)N/N=C2\CC(C)(C)Oc3ccc(O)cc32)cc1,-0.3%,-28.8%,-2.8%,1.0%[46.1 µM]
O=C(NCc1n[nH]c(=S)n1-c1ccccc1)c1ccc(S(=O)(=O)N2CCOCC2)cc1,x,-2.3%,-14.7%,2.3%
O=[N+]([O-])c1cncc([N+](=O)[O-])c1Nc1cccc(O)c1,10µM*,0.9%,-4.1%,0.1%
CN(C(=O)CCc1nc(-c2ccccc2F)no1)c1ccc(Cl)cc1,x,-3.7%,x,x
CCOc1ccccc1C1C(C#N)=C(N)SC(N)=C1C#N,-1.8%,1.4%,44.7µM*,-23.3%
CN1CCCCc2c1nc1c(c2N)CCCC1,0.5%,25.1µM*,-13.7%,x
CC(=S)/C=C1\Sc2ccccc2N1C,-2.6%,-0.5%,44.7µM*,-3.4%
O=C(Cc1ccccc1)NCc1ccc(-n2cccc2)cc1,1.78µM*,-1.2%,2.5%,2.2%
O=C(c1cc(COc2ccc(F)c(F)c2)on1)N1CCN(C/C=C/c2ccccc2)CC1,7.9%,0.4%,1.7%,-8.2%
S=c1[nH]c(-c2ccccc2)cn1/N=C/c1ccc(Br)cc1,-0.8%,x,10.6%,-2.1%
CCC(C)NS(=O)(=O)c1ccc(F)c(C(=O)Nc2c(F)cc(F)cc2Br)c1 (configuration not stated),-53.9%,1.5%,-10.2%,3.7%
COc1nc(N/N=C/c2ccc(-c3ccccc3[N+](=O)[O-])o2)nc(N2CCOCC2)n1,11.5%,-1.1%,14.1µM*,-0.1%[46.1 µM]
Cc1cccc2nc(CSCc3ccco3)cn12,-2.1%,-0.8%,31.6µM*,-6.2%
CCN(CC)CCN1C(=O)C(O)=C(C(=O)c2cccs2)C1c1ccccn1 (configuration not stated),-2.5%,-0.8%,56.2µM*,x
CSc1ccccc1C(=O)OCC(=O)N1CCCC1=O,4.3%,-2.6%,x,-6.4%
O=C(Cc1csc(N2CCOCC2)n1)N/N=C/c1ccc(O)c(O)c1O,2.0%,x,10µM*,4.4%
COc1ccc(-c2nc(C#N)c(NCc3ccc(C)cc3)o2)cc1OC,-5.0%,31.6µM*,-6.9%,-2.4%
N#CCCN1CCN(C(=S)c2ccc(-c3cccc(Cl)c3)o2)CC1,-6.9%,-1.1%,44.7µM*,6.4%
O=C(c1ccccc1)N1CCN(CCc2ccncc2)CC1,x,3.0%,x,x
CC(C)Oc1cccc(-c2cc(C(=O)NN3CCOCC3)c3ccccc3n2)c1,0.4%,-3.5%,5.9%,-0.2%
N#C/C(=C\c1ccc(-c2ccc([N+](=O)[O-])cc2Br)o1)C(=O)N1CCN(c2ccccc2)CC1,0.5%,-2.4%,2.2%,2.5%[46.1 µM]
CCCc1cc(C(=O)O)c2ccccc2n1,x,-1.7%,-3.3%,x
SMILES,uPA generation,ClpP mod,Sfp PPTase inh,TCR activator
Oc1c(Br)cc(Br)cc1/C=N/Nc1ccc(Cl)nn1,-7.6%,x,-4.1%,8.3%
CCn1c2ccccc2c2cc(/C=N/n3c(C)nnc3C)ccc21,-23.1%,u,50.1µM*,-1.1%
O=C(O)c1ccc(-c2cccc(Cl)c2)o1,x,u,x,0.1%
CCCOc1ccc(C2CC(=O)Nc3c2c(=O)n(C)c(=O)n3C)cc1OC (configuration not stated),x,-8.5%,x,x
CCOc1ccc(S(=O)(=O)Nc2ccccn2)c2ccccc12,-1.8%,35.5µM*,14.9%,x
COc1cccc(N2CC(C(=O)Nc3nnc(SCC(=O)c4ccccc4)s3)CC2=O)c1 (configuration not stated),8.1%,-18.0%,79.4µM*,0.5%[46.1 µM]
CCC1CCCCN1c1cc(C)nc2cc(-c3cccc(C)c3)nn12 (configuration not stated),5.4%,28.2µM*,u,2.7%
CC(C)(C)c1cc(CN2CCCCC2)cc(C(C)(C)C)c1O,x,x,35.5µM*,x
Cc1cc(C)c2c(=O)n(CC(=O)Nc3ccc(Br)c(C)c3)sc2n1,3.3%,-9.7%,3.16µM*,1.8%
O=C(C1CCC(Cn2c(=O)c3sccc3n(Cc3cccc(F)c3)c2=O)CC1)N1CCOCC1 (configuration not stated),x,-1.5%,x,x
CCn1c(SCC(=O)NCc2ccco2)nc2c(c1=O)SC(C)C2 (configuration not stated),2.8%,-4.7%,39.8µM*,5.5%
COC(=O)c1ccccc1NC(=O)c1sc(=S)n(C)c1N,1.7%,-1.1%,25.1µM*,0.0%
O=C(Nc1ccc(Cl)cc1Cl)[C@@H]1CC=C[C@@H]2CCN(Cc3ccccc3)C(=O)[C@@H]21,x,0.5%,x,x
CC(=O)OC[C@@H]1O[C@H](CCO/N=C(\C)CCC(=O)OC[C@@H]2O[C@H](C#Cc3ccccc3)C=C[C@@H]2Oc2ccc(C)cc2)C=C[C@@H]1OC(C)=O,x,x,-14.4%,x
CN(C)S(=O)(=O)c1cc(NC(=O)C2=COCCO2)ccc1Cl,u,-3.4%,x,-2.8%
O=C(NCCC(F)(F)F)c1cccc2c(-c3ccc(F)c(F)c3)coc12,x,-4.6%,x,x
COc1ccccc1C(=O)OCC(=O)c1cccc([N+](=O)[O-])c1,-17.4%,1.1%,7.5%,2.9%[46.1 µM]
O=C(O)CCc1ccc(-c2cccs2)n1CCc1ccccc1,-4.3%,u,20µM*,14.0%
CC1(C)CC(=O)c2cnc(NC(=O)CSc3nc4ccccc4o3)nc2C1,3.3%,-2.3%,70.8µM*,2.4%[46.1 µM]
CC(=O)Nc1ccc(S(=O)(=O)NCCC(=O)N2CCC(Cc3ccccc3)CC2)cc1,-6.2%,11.2µM*,x,-5.7%
Cc1ccc(C)c(S(=O)(=O)c2nnn3c2nc(NCc2cccs2)c2sccc23)c1,x,28.2µM*,x,x
O=S(=O)(c1ccccc1)C(/C=N\O)/C=C/c1ccccc1 (configuration not stated),-1.9%,x,50.1µM*,-4.3%
CCOP(=O)(OCC)C(NC(=O)c1cccs1)c1ccccc1 (configuration not stated),4.0%,x,6.2%,0.8%
COc1ccc(-c2cnnn2-c2ccc(NC(=O)/C=C/c3ccc(OC)c(OC)c3)cc2)cc1,-2.8%,u,-8.1%,-7.6%[46.1 µM]
CCC1OC2(C)OC(=N)C1(C#N)C(C#N)(C#N)C2c1ccccc1 (configuration not stated),0.2%,22.4µM*,25.0%,-6.0%[46.1 µM]
CCOC(=O)c1c(N)sc(C(=O)OCCOC)c1C,-5.2%,x,25.1µM*,2.3%
O=C(CCCN1C(=O)CCC1=O)Nc1ccc(Br)cc1F,x,0.5%,12.1%,2.9%
N[C@@H](Cn1cc(F)c(=O)[nH]c1=O)C(=O)O,x,x,56.2µM*,x

# Screens deposited in PubChem BioAssay by National Center for Advancing Translational Sciences (NCATS).
